PubChem BioAssay (NCATS)
Results filed as inconclusive are left out. The source made the active and inactive calls. The call rests on the fitted dose curve; in most records, active means well fitted curve in the direction sought with a large enough effect; inconclusive means small, poorly fitted or top-dose-only effect, or another doubt; inactive means no such curve, though single readings can be large; an effect the other way counts as inactive or inconclusive.

Columns and labels:
MCC-13 = assay: qHTS assay to identify novel small-molecules to repurpose for Merkel cell carcinoma treatment (AID 1296009); settings: MCC and control cell lines, CellTiter-Glo viability, 72 h; series mostly up to 46 µM; further: nearly all actives have a fitted effect of over 60% in size
In short: (§1)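 Cells were incubated with compound for 72 hr at 37 degree celsius before CellTiter-Glo addition. Luminescence was normalized with no-cell wells as full cytotoxicity and DMSO as baseline.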

MCC-26 = assay: as above; settings: MCC and control cell lines, CellTiter-Glo viability, 72 h; series mostly up to 46 µM
In short: as §1

MKL-1 = assay: as above; settings: MCC and control cell lines, CellTiter-Glo viability, 72 h; series mostly up to 46 µM
In short: as §1

MKL-2 = assay: as above; settings: MCC and control cell lines, CellTiter-Glo viability, 72 h; series mostly up to 46 µM
In short: as §1

NIH3T3 = assay: as above; settings: MCC and control cell lines, CellTiter-Glo viability, 72 h; at 44.8 µM (top of the series) unless noted
In short: as §1

UISO = assay: as above; settings: MCC and control cell lines, CellTiter-Glo viability, 72 h; series mostly up to 46 µM
In short: as §1

WaGa = assay: as above; settings: MCC and control cell lines, CellTiter-Glo viability, 72 h; series mostly up to 46 µM
In short: as §1

C33A = assay: Primary qHTS to identify gynecologic anti-cancer compounds using libraries of approved drugs and bioactive compounds (AID 1345084); settings: Gynecologic cancer cell panel viability, ATPlite luminescence, 48 h; series mostly up to 57.5 µM; further: nearly all actives have a fitted effect of over 55% in size
In short: (§2)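 Five-point cytotoxicity, 48 h drug exposure at 37 C, 5% CO2, on cells seeded 16 h beforehand. ATP content read by ATPlite luminescence.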

CAOV3 = assay: as above; settings: Gynecologic cancer cell panel viability, ATPlite luminescence, 48 h; series mostly up to 57.5 µM
In short: as §2

CASKI = assay: as above; settings: Gynecologic cancer cell panel viability, ATPlite luminescence, 48 h; series mostly up to 57.5 µM
In short: as §2

Es-2 = assay: as above; settings: Gynecologic cancer cell panel viability, ATPlite luminescence, 48 h; series mostly up to 57.5 µM
In short: as §2

HeLa = assay: as above; settings: Gynecologic cancer cell panel viability, ATPlite luminescence, 48 h; series mostly up to 57.5 µM
In short: as §2

Hek293T = assay: as above; settings: Gynecologic cancer cell panel viability, ATPlite luminescence, 48 h, control line for the selectivity index; series mostly up to 57.5 µM
In short: as §2

JEG-3 = assay: as above; settings: Gynecologic cancer cell panel viability, ATPlite luminescence, 48 h; series mostly up to 57.5 µM
In short: as §2

PA-1 = assay: as above; settings: Gynecologic cancer cell panel viability, ATPlite luminescence, 48 h; series mostly up to 57.5 µM
In short: as §2

SKOV3 = assay: as above; settings: Gynecologic cancer cell panel viability, ATPlite luminescence, 48 h; series mostly up to 57.5 µM
In short: as §2

Tov-21-G = assay: as above; settings: Gynecologic cancer cell panel viability, ATPlite luminescence, 48 h; series mostly up to 57.5 µM
In short: as §2

Tov112D = assay: as above; settings: Gynecologic cancer cell panel viability, ATPlite luminescence, 48 h; series mostly up to 57.5 µM
In short: as §2

OV90 = assay: as above; settings: Gynecologic cancer cell panel viability, ATPlite luminescence, 48 h; series mostly up to 57.5 µM
In short: as §2

Measured: Potency

CCOC(=O)c1cncn1[C@H](C)c1ccccc1
inactive: MCC-13 | MCC-26 | MKL-1 | MKL-2 | NIH3T3 | UISO | WaGa

CC(C)(C)[C@]1(O)C[C@@H]2OC(=O)C[C@@]23C(=O)O[C@@H]2OC(=O)[C@H](O)C213 (stereo partly drawn)
inactive: MCC-13 | MCC-26 | MKL-1 | MKL-2 | NIH3T3 | UISO | WaGa

O=C(Nc1ccccc1-c1ccc(Cl)cc1)c1cccnc1Cl
inactive: MCC-13 | MCC-26 | MKL-1 | MKL-2 | NIH3T3 inactive [at 92 µM] | UISO | C33A | CAOV3 | CASKI | Es-2 | HeLa | Hek293T | JEG-3 | PA-1 | SKOV3 | Tov-21-G | Tov112D

CC1=C(C(=O)O)N2C(=O)[C@@H](N)[C@H]2SC1
inactive: MCC-13 | MCC-26 | MKL-1 | MKL-2 | NIH3T3 inactive [at 17.4 µM] | UISO | WaGa | C33A | CASKI | Es-2 | HeLa | Hek293T | JEG-3 | OV90 | PA-1 | SKOV3 | Tov-21-G | Tov112D

CCC(=O)O[C@@H]1C=C2CCC3C(CCC4(C)C3CC[C@@H]4OC(=O)CC)C2CC1 (stereo partly drawn)
not listed: CAOV3 | OV90
inactive: all other assays above

CC(C)N(CCNC(=O)CN1CCCC1=O)C(C)C
not listed: CAOV3 | SKOV3
inactive: all other assays above

Clc1ccccc1C(c1ccccc1)(c1ccccc1)n1cccn1
inactive: MCC-13 | MCC-26 | MKL-1 | MKL-2 | NIH3T3 | UISO | WaGa

CC(=O)Nc1ccc(OC[C@](C)(O)C(=O)Nc2ccc([N+](=O)[O-])c(C(F)(F)F)c2)cc1
not listed: Tov-21-G
inactive: all other assays above
